# Assay results: PubChem BioAssay (Tox21)
# “And” between values parts separate entries of the source, which are not always exact repeats. Equal values may be shown once. Records with an inconclusive call do not appear. Entries that show only a call come without a potency. The source made the active and inactive calls. Calls come from the whole dose curve; as a rule, active = well fitted cell-killing curve with a large enough effect in the repeat runs; inconclusive = weak or mixed curves, or effect the other way; inactive = no such curve, though single readings can be large or run the other way. Positions of bridges follow the written chain, without caps; N, C: chain ends. Non-standard residues stand in square brackets, D forms with d. Residues, ends and D or L forms follow the SMILES beside them. *: point of attachment. X1 = CC[C@@H](C)[C@@H](N)C1=N[C@H](C(=O)*)CS1; d(aIle) = CC[C@H](C)[C@@H](N)C(=O)O; dOrn = NCCC[C@@H](N)C(=O)O
# Experiment: qHTS assay to identify small molecule antagonists of the glucocorticoid receptor (GR) signaling pathway - cell viability counter screen (AID 720693); note: nearly all actives have a fitted effect of over 55% in size
# Conditions: GR-bla HeLa viability, CellTiter-Glo luminescence, 18 h, with 5 nM dexamethasone present; series mostly up to 58.5 µM
# Source text: National Center for Advancing Translational Sciences [NCATS]
# NIH Chemical Genomics Center [NCGC]
# U.S. Environmental Protection Agency [EPA]
# National Institutes of Environmental Health Sciences [NIEHS]
# National Toxicology Program [NTP]
# U.S. Food and Drug Administration [FDA]
# The Glucocorticoid receptor (GR) is one of the members of the nuclear receptor family of ligand-dependent transcription factors. GR plays a critical role in carbohydrate, protein and lipid metabolisms and programmed cell death. CellSensor GR-bla HeLa cell line (Invitrogen) contains a beta-lactamase reporter gene under the control of the glucocorticoid response element stably integrated into HeLa cells, a cervical cancer cell line that expresses glucocorticoid receptor. The activation of the reporter gene under culture conditions can be detected by fluorescence intensity. This cell line has been used to screen the Tox21 10K compound library and to identify the compounds that inhibit the GR signaling. The cytotoxicity of the Tox21 compound library against the GR-bla HeLa cell line was tested in parallel by measuring the cell viability using CellTiter-Glo assay in the same wells.
# Tox21 Assay Protocol Summary:
# The GR-bla HeLa cells were dispensed at 1500 cells/5 ul/well in 1536-well black wall/clear bottom plates using a Multidrop Combi (ThermoFisher Scientific, Waltham, MA) dispenser. After the assay plates were incubated at a 37 C/5% CO2 incubator for 4 hours, 23 nL of compounds dissolved in DMSO, positive controls or DMSO only was transferred to the assay plate by a pintool station (Kalypsys, San Diego, CA), followed by addition of 1 uL of dexamethasone (5 nM, final concentration in the well). The plates were incubated at 37 C for 18 hours. After 1 uL of LiveBLAzerTM B/G FRET substrate was added using a Flying Reagent Dispenser (Aurora Discovery, San Diego, CA), the plates were incubated at room temperature (RT) for 2 hours, and fluorescence intensity was measured by an Envision plate reader (PerkinElmer, Shelton, CT). After measurement of bla assay, 3 ul CellTiter-Glo (Promega, Madison, WI) was added to measure the cytotoxicity and the plates were then incubated at RT for 30 min. The luminescence was measured using a ViewLux (Perkin Elmer) plate reader.
# Potency is the fitted concentration of half-maximal effect.
row,SMILES,Potency
1,CCCn1c(=O)[nH]c(=O)c2[nH]cnc21,inactive
2,C/C(=C\C(=O)OCCCCCCCCC(=O)O)C[C@@H]1OC[C@H](C[C@@H]2O[C@H]2[C@@H](C)[C@H](C)O)[C@@H](O)[C@H]1O,inactive
3,COC(=O)C[C@](O)(CCCC(C)(C)O)C(=O)O[C@@H]1C(OC)=CC23CCCN2CCc2cc4c(cc2[C@H]13)OCO4 (stereo not given in full),1.2 µM (active) and 1.07 µM (active)
4,O=C(N[C@H](CO)[C@H](O)c1ccc([N+](=O)[O-])cc1)C(Cl)Cl,inactive
5,FC(F)(F)C(F)(F)C(F)(F)C(F)(F)C(F)(F)F,inactive
6,C[S+](CC[C@H](N)C(=O)O)C[C@H]1O[C@@H](n2cnc3c(N)ncnc32)[C@H](O)[C@@H]1O (stereo not given in full),inactive
7,COc1cc2c(c(OC)c1OC)-c1c(cc3c(c1OC)OCO3)C[C@@H](C)[C@](C)(O)C2,inactive
8,Cc1cc(Br)ccc1NC(=O)CCl,43.6 µM (active)
9,CC(=O)Oc1cc(C(F)(F)F)ccc1C(=O)O,inactive
10,CO[C@H](C(=O)[C@@H](O)[C@@H](C)O)C1Cc2cc3cc(O[C@H]4C[C@@H](O[C@H]5C[C@@H](O)[C@H](O)[C@@H](C)O5)[C@@H](O)[C@@H](C)O4)c(C)c(O)c3c(O)c2C(=O)[C@H]1O[C@H]1C[C@@H](O[C@H]2C[C@@H](O[C@H]3C[C@](C)(O)[C@H](O)[C@@H](C)O3)[C@H](O)[C@@H](C)O2)[C@H](O)[C@@H](C)O1 (stereo not given in full),1.34 µM (active)
11,CC(C)=CCC/C(C)=C/CC/C(C)=C/CC/C=C(\C)CC/C=C(\C)CCC=C(C)C,inactive
12,N[C@@H](Cc1ccc(O)c(O)c1)C(=O)O,inactive
13,N[C@@H](Cc1cnc[nH]1)C(=O)O,inactive
14,OCC1(CO)COC(C(Cl)(Cl)Cl)OC1,inactive
15,CNC(=O)C[C@@H](N)C(=O)N[C@@H](C(=O)N[C@@H]1C(=O)N2[C@@H]1SC(C)(C)[C@@H]2C(=O)O)c1ccc(O)cc1,inactive
16,Cc1cc(N)c2ccccc2[n+]1CCCCCCCCCC[n+]1c(C)cc(N)c2ccccc21,inactive
17,CC[C@@H](C)[C@@H](N)C1=N[C@H](C(=O)N[C@@H](CC(C)C)C(=O)N[C@@H](CCC(=O)O)C(=O)N[C@@H](C(=O)N[C@@H]2CCCCNC(=O)[C@@H](CC(N)=O)NC(=O)[C@@H](CC(=O)O)NC(=O)[C@@H](Cc3cnc[nH]3)NC(=O)[C@@H](Cc3ccccc3)NC(=O)[C@@H]([C@H](C)CC)NC(=O)[C@@H](CCCN)NC2=O)[C@@H](C)CC)CS1 (X1-LE[d(aIle)][dK][dOrn][dI][dF][dH][dD][dN]; lactam 4-C),inactive
18,CC(C)(C)C(=O)OCC(=O)[C@H]1CC[C@H]2[C@@H]3CCC4=CC(=O)CC[C@]4(C)[C@H]3CC[C@]12C,inactive
19,CO/N=C(\C(=O)N[C@@H]1C(=O)N2C(C(=O)O)=C(COC(C)=O)CS[C@H]12)c1csc(N)n1 (stereo in doubt),inactive
20,CC1(C)S[C@@H]2[C@H](NC(=O)[C@H](N)c3ccc(O)cc3)C(=O)N2[C@H]1C(=O)O,inactive

row,SMILES,Potency
1,C=CC(N)CCC(=O)O (stereo not given),inactive
2,O=P(O)(O)CP(=O)(O)O,inactive
3,Nc1nc(/C(=C/CC(=O)O)C(=O)N[C@@H]2C(=O)N3C(C(=O)O)=CCS[C@H]23)cs1,inactive
4,CC(C)COC(=O)OCN1C(=O)CN(CCN2CC(=O)N(COC(=O)OCC(C)C)C(=O)C2)CC1=O,inactive
5,CN=C(N)NCCC[C@H](N)C(=O)O,inactive
6,NC[C@H]1O[C@H](O[C@H]2[C@H](O)[C@@H](O[C@H]3O[C@H](CO)[C@@H](O)[C@H](N)[C@H]3O)[C@H](N)C[C@@H]2N)[C@H](N)C[C@@H]1O,inactive
7,CCC(=O)OC(OP(=O)(CCCCc1ccccc1)CC(=O)N1C[C@H](C2CCCCC2)C[C@H]1C(=O)O)C(C)C (stereo not given in full),inactive
8,CCN(CC)CCOC[C@H]1O[C@@H](O)[C@H](OCCN(CC)CC)[C@@H](O)[C@@H]1O,inactive
9,O=C(O)COc1ccc(C(=O)c2cccs2)c(Cl)c1Cl,inactive
10,N[C@H](CO)C(=O)O,inactive
11,Oc1ccc(Cl)cc1C1CCCC1,inactive
12,CCCOC(=O)c1ccccc1O,inactive
13,O=C1c2c(O)cccc2[C@H]([C@@H]2O[C@H](CO)[C@@H](O)[C@H](O)[C@H]2O)c2cc(CO)cc(O)c21,inactive
14,CC12CCC(C[N+](C)(CCC[N+](C)(C)C)C1)C2(C)C (stereo not given),inactive
15,CC(C)c1ncc([N+](=O)[O-])n1C,inactive
16,O=S(=O)(O)CC(S)CS (stereo not given),inactive
17,NC(=S)NS(=O)(=O)c1ccc(N)cc1,inactive
18,Cc1c(N)nc([C@H](CC(N)=O)NC[C@H](N)C(N)=O)nc1C(=O)N[C@H](C(=O)N[C@H](C)[C@@H](O)[C@H](C)C(=O)N[C@H](C(=O)NCCc1nc(-c2nc(C(=O)NCCCCN=C(N)N)cs2)cs1)[C@@H](C)O)[C@@H](O[C@@H]1O[C@@H](CO)[C@@H](O)[C@H](O)[C@@H]1O[C@H]1O[C@H](CO)[C@@H](O)[C@H](OC(N)=O)[C@@H]1O)c1cnc[nH]1,inactive
19,CCN(CC)C(=O)c1cccnc1,inactive
20,Nc1nc(NC2CC2)c2ncn([C@@H]3C=C[C@@H](CO)C3)c2n1,inactive
